# Reference: article PMC7862700, “An all-to-all approach to the identification of sequence-specific readers for epigenetic DNA modifications on cytosine”
# Assays:
# Test in all cases: DAPPL (digital affinity profiling via proximity ligation, sequencing); 10 mM Tris-HCl pH 7.5, 50 mM NaCl, 1 mM DTT, 4% glycerol, room temperature, 30 min; GST-TFs on glutathione beads, 16-mer random dsDNA library, 0.1% formaldehyde crosslink after washing; high values mean tight binding
# FLI1 = biological target: T1, FLI1 (Homo sapiens, UniProt Q01543 1-452); details: protein: recombinant; tags: N-terminal GST; dsDNA, one strand shown
# T1 sequence: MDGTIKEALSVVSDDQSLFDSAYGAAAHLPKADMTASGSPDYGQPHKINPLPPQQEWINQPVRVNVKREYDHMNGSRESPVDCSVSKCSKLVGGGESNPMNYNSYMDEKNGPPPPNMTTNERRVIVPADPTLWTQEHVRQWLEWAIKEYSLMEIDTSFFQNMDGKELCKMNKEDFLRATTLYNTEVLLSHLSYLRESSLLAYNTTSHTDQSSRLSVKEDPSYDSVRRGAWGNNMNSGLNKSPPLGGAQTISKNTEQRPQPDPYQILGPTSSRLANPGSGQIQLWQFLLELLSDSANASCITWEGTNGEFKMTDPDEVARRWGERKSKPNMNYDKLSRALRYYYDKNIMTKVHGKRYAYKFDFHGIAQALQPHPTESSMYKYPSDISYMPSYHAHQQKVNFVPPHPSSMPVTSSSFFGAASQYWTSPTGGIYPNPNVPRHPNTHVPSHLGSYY
# In short: (§1)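 After expression in yeast as GST fusions, human transcription factors were bound to glutathione beads, DNA-barcoded and mixed with a tag-only sample. The pools were incubated with 200 nmole of a 16-mer random double-stranded DNA library in Tris/NaCl/DTT/glycerol buffer (30 min, room temperature), washed and crosslinked with 0.1% formaldehyde. Proximity ligation with BsaI/T4 ligase ran for 1 h at 37 °C, before PCR amplification and sequencing on an Illumina NextSeq500. Binding signal is a hexamer's read frequency for a factor divided by its frequency for the tag-only sample.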
# ELK1 = biological target: T2, ELK1 (Homo sapiens, UniProt P19419 1-428); details: protein: recombinant; tags: N-terminal GST; dsDNA, one strand shown
# T2 sequence: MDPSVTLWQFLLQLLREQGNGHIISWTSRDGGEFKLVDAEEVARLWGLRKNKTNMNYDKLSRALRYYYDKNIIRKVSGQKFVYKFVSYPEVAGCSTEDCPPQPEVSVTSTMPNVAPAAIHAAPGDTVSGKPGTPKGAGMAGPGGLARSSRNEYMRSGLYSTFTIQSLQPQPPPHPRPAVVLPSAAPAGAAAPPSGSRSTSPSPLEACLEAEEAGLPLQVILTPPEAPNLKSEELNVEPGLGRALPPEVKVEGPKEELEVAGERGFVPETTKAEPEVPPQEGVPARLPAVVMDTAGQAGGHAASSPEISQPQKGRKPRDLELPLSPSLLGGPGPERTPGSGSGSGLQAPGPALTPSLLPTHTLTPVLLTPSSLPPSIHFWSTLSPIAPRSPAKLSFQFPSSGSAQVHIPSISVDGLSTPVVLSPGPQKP
# In short: as §1
# GABPA = biological target: T3, GABPA (Homo sapiens, UniProt Q06546 1-454); details: protein: recombinant; tags: N-terminal GST; dsDNA, one strand shown
# T3 sequence: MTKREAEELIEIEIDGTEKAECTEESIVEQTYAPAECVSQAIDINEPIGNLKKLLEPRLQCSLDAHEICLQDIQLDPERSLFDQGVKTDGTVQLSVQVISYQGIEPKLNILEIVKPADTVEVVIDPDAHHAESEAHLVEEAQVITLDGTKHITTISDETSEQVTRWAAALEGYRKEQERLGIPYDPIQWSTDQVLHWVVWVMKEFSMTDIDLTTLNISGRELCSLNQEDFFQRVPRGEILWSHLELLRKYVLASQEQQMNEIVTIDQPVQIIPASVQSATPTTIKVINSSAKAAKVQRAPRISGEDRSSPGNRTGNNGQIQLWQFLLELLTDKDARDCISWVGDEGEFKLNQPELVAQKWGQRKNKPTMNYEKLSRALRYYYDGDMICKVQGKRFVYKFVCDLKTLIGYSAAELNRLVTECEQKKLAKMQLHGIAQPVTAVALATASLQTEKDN
# In short: as §1
# ERG = biological target: T4, ERG (Homo sapiens, UniProt P11308 1-479); details: protein: recombinant; tags: N-terminal GST; dsDNA, one strand shown
# T4 sequence: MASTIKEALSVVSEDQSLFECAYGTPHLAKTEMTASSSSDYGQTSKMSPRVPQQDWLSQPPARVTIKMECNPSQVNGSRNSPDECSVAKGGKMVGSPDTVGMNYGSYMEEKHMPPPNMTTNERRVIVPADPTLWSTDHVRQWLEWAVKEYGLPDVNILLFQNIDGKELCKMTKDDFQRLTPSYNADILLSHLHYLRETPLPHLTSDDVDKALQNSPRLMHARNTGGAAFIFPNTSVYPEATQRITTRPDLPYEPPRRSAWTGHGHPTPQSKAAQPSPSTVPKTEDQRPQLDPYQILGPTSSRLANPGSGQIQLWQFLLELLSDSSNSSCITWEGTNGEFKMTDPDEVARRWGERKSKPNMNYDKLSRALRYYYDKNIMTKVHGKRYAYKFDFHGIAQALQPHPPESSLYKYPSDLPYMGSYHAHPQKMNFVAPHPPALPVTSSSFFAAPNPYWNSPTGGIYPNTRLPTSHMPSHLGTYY
# In short: as §1
# ELF1 = ELF1 (Homo sapiens, UniProt P32519 1-619); details: protein: recombinant; tags: N-terminal GST; dsDNA, one strand shown
# Chain of ELF1 (P32519 whole entry): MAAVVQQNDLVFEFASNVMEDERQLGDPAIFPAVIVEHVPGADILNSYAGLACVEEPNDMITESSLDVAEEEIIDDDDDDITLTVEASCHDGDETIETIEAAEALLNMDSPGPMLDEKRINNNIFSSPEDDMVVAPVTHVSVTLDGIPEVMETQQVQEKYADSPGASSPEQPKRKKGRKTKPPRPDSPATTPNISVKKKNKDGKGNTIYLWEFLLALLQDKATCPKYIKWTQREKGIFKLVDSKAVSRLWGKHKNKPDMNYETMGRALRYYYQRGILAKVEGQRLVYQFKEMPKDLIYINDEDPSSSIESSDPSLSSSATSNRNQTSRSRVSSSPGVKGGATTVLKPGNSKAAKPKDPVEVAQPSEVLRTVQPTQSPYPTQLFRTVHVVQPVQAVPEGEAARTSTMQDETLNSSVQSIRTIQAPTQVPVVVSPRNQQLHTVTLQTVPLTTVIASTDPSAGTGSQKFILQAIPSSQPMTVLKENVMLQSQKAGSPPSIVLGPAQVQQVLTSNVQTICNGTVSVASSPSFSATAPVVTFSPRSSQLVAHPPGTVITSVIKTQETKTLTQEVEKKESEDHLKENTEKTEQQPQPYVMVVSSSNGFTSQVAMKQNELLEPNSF
# In short: as §1
# EHF = biological target: T5, EHF (Homo sapiens, UniProt Q9NZC4 1-300); details: protein: recombinant; tags: N-terminal GST; dsDNA, one strand shown
# T5 sequence: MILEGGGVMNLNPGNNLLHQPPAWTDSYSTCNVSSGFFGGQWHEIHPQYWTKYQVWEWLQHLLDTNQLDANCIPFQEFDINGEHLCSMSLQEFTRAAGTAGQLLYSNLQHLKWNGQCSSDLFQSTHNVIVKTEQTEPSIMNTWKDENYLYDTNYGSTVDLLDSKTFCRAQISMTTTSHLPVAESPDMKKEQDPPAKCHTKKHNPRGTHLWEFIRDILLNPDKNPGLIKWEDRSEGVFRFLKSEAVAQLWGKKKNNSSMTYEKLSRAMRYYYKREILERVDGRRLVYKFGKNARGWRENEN
# In short: as §1
# SPI1 = SPI1 (Homo sapiens, UniProt P17947 1-270); details: protein: recombinant; tags: N-terminal GST; dsDNA, one strand shown
# In short: as §1
# SPIB = SPIB (Homo sapiens, UniProt Q01892 1-262); details: protein: recombinant; tags: N-terminal GST; dsDNA, one strand shown
# Chain of SPIB (Q01892 whole entry): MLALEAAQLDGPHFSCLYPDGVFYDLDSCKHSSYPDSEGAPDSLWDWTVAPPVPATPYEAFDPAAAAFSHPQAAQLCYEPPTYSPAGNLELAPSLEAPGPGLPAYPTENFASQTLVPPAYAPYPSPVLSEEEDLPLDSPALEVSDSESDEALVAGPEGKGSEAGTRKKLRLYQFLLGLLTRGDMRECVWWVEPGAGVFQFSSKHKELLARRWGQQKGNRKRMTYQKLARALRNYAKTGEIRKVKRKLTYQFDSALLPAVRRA
# In short: as §1
# ELK3 = biological target: T6, ELK3 (Homo sapiens, UniProt P41970 1-407); details: protein: recombinant; tags: N-terminal GST; dsDNA, one strand shown
# T6 sequence: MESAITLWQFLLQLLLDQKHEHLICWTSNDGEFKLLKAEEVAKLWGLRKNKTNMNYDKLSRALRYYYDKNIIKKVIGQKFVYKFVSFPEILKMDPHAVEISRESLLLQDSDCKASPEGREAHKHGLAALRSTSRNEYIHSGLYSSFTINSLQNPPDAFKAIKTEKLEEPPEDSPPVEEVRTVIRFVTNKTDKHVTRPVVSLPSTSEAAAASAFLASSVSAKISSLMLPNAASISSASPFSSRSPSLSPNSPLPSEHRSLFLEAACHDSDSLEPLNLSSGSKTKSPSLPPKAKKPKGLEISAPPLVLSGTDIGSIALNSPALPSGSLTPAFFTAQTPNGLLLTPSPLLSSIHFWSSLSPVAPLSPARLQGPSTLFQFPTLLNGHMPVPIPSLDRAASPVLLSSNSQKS
# In short: as §1
# FEV = biological target: T7, FEV (Homo sapiens, UniProt Q99581 1-238); details: protein: recombinant; tags: N-terminal GST; dsDNA, one strand shown
# T7 sequence: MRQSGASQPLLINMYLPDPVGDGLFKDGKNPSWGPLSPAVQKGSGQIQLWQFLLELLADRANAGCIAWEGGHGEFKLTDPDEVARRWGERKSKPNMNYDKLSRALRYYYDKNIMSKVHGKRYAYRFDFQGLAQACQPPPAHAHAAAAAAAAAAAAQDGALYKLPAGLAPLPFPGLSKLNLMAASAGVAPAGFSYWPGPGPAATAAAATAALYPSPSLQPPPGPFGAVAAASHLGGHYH
# In short: as §1
# ETV5 = ETV5 (Homo sapiens, UniProt P41161 1-510); details: protein: recombinant; tags: N-terminal GST; dsDNA, one strand shown
# Chain of ETV5 (P41161 whole entry): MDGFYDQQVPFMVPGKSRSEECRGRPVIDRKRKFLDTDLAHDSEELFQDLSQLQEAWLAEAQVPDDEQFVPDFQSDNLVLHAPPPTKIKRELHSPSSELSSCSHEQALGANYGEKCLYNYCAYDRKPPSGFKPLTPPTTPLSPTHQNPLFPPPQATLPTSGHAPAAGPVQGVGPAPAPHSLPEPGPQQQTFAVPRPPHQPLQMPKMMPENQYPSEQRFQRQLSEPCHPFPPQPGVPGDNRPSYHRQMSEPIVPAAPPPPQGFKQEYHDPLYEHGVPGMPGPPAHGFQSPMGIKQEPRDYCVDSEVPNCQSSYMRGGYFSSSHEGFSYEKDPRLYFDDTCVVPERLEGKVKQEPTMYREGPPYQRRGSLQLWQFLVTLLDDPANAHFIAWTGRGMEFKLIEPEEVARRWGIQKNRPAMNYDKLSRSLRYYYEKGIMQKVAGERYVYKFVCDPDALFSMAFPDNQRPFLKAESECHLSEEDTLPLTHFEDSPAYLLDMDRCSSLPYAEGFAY
# In short: as §1
# HSF1 = HSF1 (Homo sapiens, UniProt Q00613 1-529); details: protein: recombinant; tags: N-terminal GST; chain copies: 3; dsDNA, one strand shown
# Chain of HSF1 (Q00613 whole entry): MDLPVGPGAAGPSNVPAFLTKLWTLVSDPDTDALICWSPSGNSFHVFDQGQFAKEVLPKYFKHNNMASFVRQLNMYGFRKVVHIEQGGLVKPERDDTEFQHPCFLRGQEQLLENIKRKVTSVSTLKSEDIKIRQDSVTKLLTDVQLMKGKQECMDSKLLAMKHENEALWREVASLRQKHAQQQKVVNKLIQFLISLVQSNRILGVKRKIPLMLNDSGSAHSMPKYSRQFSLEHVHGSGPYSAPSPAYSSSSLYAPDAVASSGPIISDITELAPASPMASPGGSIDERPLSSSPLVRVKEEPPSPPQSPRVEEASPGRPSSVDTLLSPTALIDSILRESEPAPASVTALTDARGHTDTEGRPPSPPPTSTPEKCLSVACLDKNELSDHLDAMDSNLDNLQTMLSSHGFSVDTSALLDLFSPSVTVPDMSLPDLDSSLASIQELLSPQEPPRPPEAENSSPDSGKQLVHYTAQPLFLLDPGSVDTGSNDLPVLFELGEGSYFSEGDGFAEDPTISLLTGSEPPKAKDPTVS
# In short: as §1
# SPIC = biological target: T8, SPIC (Homo sapiens, UniProt Q8N5J4 1-248); details: protein: recombinant; tags: N-terminal GST; dsDNA, one strand shown
# T8 sequence: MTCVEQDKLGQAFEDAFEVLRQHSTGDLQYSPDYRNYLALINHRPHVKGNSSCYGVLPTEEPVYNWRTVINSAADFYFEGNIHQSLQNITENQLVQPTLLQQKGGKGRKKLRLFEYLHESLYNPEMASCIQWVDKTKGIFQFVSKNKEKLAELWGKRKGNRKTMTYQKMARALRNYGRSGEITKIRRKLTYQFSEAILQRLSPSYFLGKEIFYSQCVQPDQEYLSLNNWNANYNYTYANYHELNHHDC
# In short: as §1
# ELF4 = ELF4 (Homo sapiens, UniProt Q99607 1-663); details: protein: recombinant; tags: N-terminal GST; dsDNA, one strand shown
# Chain of ELF4 (Q99607 whole entry): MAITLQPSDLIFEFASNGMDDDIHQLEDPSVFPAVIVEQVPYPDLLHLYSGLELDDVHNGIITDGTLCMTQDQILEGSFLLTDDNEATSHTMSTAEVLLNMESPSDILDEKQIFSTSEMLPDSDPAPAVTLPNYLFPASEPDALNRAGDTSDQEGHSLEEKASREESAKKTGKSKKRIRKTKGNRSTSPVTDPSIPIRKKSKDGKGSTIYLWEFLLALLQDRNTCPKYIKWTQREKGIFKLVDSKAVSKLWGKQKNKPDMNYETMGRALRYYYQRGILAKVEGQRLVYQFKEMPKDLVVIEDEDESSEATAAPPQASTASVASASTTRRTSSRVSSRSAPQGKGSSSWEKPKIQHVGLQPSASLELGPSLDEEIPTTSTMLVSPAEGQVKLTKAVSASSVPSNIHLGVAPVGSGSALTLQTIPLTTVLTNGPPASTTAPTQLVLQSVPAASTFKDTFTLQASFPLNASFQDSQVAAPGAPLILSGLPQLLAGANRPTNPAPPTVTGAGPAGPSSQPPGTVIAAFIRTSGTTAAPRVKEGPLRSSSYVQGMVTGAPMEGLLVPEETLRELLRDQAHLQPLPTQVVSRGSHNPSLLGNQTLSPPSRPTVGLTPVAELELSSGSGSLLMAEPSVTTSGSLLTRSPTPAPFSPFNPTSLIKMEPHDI
# In short: as §1
# ETV2 = biological target: T9, ETV2 (Homo sapiens, UniProt O00321 1-342); details: protein: recombinant; tags: N-terminal GST; dsDNA, one strand shown
# T9 sequence: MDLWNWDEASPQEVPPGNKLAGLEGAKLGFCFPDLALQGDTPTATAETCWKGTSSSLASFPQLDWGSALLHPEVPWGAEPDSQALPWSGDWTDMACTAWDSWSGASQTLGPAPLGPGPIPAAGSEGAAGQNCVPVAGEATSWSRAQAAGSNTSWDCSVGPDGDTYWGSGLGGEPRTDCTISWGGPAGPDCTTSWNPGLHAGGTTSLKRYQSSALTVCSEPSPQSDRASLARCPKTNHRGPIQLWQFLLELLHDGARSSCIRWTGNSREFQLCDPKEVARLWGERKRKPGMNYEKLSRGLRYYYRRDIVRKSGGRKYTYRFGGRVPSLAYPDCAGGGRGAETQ
# In short: as §1
# ELF3 = biological target: T10, ELF3 (Homo sapiens, UniProt P78545 1-371); details: protein: recombinant; tags: N-terminal GST; dsDNA, one strand shown
# T10 sequence: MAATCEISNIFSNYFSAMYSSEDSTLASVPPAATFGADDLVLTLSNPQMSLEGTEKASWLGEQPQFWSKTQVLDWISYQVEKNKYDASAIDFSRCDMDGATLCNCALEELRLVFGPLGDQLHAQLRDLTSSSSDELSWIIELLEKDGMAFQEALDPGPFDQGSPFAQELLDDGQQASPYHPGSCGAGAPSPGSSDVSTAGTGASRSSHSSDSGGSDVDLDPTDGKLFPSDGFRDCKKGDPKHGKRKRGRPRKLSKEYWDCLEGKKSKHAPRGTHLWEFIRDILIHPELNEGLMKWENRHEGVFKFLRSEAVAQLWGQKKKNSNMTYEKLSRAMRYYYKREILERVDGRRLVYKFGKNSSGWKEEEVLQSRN
# In short: as §1
# CRX = CRX (Homo sapiens, UniProt O43186 1-299); details: protein: recombinant; tags: N-terminal GST; dsDNA, one strand shown
# Chain of CRX (O43186 whole entry): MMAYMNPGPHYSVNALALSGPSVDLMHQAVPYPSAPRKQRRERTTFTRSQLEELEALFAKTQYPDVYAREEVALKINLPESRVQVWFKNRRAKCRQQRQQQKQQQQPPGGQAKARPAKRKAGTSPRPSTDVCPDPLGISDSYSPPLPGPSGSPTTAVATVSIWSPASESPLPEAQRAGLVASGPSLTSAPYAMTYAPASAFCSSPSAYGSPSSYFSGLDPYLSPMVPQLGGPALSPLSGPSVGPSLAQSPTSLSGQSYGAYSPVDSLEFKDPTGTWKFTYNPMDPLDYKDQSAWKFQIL
# In short: as §1
# ETV1 = ETV1 (Homo sapiens, UniProt P50549 1-477); details: protein: recombinant; tags: N-terminal GST; dsDNA, one strand shown
# Chain of ETV1 (P50549 whole entry): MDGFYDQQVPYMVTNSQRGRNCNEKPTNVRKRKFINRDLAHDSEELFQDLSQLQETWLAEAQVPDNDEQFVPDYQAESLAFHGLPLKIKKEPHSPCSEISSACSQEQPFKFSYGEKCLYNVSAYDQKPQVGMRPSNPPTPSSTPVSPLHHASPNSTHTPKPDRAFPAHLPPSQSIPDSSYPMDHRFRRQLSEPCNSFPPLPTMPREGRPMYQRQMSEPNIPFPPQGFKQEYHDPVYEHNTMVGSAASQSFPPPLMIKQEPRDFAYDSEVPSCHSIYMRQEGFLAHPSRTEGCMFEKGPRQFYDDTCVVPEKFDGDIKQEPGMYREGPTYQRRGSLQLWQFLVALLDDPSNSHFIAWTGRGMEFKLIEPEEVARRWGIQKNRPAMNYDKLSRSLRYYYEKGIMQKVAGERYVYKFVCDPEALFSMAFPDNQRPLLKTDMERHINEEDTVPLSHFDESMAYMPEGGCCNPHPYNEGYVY
# In short: as §1
sequence,measurement,setting,value
ATCAAT,binding signal,FLI1,"1.12 fold enrichment (6-mer frequency, TF over GST control)"
same,binding signal,ELK1,"1.01 fold enrichment (6-mer frequency, TF over GST control)"
same,binding signal,GABPA,"1.16 fold enrichment (6-mer frequency, TF over GST control)"
same,binding signal,ERG,"1.04 fold enrichment (6-mer frequency, TF over GST control)"
same,binding signal,ELF1,"1.15 fold enrichment (6-mer frequency, TF over GST control)"
same,binding signal,EHF,"1.02 fold enrichment (6-mer frequency, TF over GST control)"
same,binding signal,SPI1,"1.06 fold enrichment (6-mer frequency, TF over GST control)"
same,binding signal,SPIB,"1.07 fold enrichment (6-mer frequency, TF over GST control)"
same,binding signal,ELK3,"1.06 fold enrichment (6-mer frequency, TF over GST control)"
same,binding signal,FEV,"1.05 fold enrichment (6-mer frequency, TF over GST control)"
same,binding signal,ETV5,"1.1 fold enrichment (6-mer frequency, TF over GST control)"
same,binding signal,HSF1,"1.14 fold enrichment (6-mer frequency, TF over GST control)"
same,binding signal,SPIC,"1.06 fold enrichment (6-mer frequency, TF over GST control)"
same,binding signal,ELF4,"1.1 fold enrichment (6-mer frequency, TF over GST control)"
same,binding signal,ETV2,"1.16 fold enrichment (6-mer frequency, TF over GST control)"
same,binding signal,ELF3,"1.12 fold enrichment (6-mer frequency, TF over GST control)"
same,binding signal,CRX,"1.32 fold enrichment (6-mer frequency, TF over GST control)"
same,binding signal,ETV1,"1.06 fold enrichment (6-mer frequency, TF over GST control)"
